We go through 25 compounds from PubChem BioAssay.

A number with no mark means an inactive call. The source made the active and inactive calls.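 The calls were made as follows, unless noted: active = mean inhibition over 43.08%, the solvent-only control mean plus 3 SD; inactive = the rest.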

Experiment [1] deals with Nuclear receptor coactivator 3 (Homo sapiens) (UniProt Q9Y6Q9). Description: SRC3 coactivator transcriptional activity inhibitors, confirmation, cell-based, luminescence, quadruplicate (AID 588792).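 Also: 0% = DMSO treated cells and 100% = gossypol at 36 µM.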 The following applies: HEK293 GAL4-SRC3 luciferase reporter, at 3.6 µM, active compounds read high.
Sequence of Nuclear receptor coactivator 3 (Homo sapiens) (Q9Y6Q9 whole entry, looked up, the tested form may be a part): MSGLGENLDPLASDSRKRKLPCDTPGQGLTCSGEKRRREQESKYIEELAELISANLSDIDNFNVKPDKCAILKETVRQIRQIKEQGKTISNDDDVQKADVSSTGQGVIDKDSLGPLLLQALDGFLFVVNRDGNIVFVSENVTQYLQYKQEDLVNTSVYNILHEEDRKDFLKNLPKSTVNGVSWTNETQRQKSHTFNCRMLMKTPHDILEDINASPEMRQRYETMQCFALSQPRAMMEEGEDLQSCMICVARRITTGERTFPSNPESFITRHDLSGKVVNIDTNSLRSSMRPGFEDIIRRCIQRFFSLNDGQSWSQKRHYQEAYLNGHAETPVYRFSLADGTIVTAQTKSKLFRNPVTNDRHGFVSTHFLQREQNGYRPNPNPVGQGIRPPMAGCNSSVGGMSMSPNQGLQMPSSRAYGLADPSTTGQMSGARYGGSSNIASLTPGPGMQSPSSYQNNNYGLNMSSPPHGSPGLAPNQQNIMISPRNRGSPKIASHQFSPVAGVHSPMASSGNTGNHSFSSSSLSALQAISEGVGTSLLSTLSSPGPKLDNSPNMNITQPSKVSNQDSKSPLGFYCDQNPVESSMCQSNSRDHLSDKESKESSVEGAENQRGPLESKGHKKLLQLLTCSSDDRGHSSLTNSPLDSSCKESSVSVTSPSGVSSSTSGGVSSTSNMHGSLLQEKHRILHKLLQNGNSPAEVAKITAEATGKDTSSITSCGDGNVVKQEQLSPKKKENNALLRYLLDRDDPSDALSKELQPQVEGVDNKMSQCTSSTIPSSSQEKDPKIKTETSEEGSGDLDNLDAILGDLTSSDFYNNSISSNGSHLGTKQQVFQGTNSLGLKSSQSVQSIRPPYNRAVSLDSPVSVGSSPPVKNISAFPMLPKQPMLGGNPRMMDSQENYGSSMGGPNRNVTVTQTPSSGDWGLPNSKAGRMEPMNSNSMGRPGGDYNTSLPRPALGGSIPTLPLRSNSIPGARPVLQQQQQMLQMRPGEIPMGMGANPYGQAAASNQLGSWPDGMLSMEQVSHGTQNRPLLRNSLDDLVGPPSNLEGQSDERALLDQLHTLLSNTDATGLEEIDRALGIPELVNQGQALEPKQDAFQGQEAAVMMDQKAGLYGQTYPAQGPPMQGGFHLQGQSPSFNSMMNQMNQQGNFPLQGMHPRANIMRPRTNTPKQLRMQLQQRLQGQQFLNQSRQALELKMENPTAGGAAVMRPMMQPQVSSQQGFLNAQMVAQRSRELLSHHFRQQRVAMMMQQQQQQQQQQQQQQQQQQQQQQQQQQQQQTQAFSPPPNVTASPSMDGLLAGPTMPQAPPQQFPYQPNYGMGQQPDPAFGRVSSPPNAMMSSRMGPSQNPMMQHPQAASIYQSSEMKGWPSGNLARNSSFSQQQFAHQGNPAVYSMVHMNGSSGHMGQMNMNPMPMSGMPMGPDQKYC
Experiment [2] relates to transactivating tegument protein VP16 (Human herpesvirus 1), Gal4-VP16 luciferase reporter. Description: VP16 transactivation inhibitors, counter-screen for SRC3 inhibitor project, cell-based, luminescence, high throughput (AID 588794; in the data active = inhibition above about 30%). The following applies: mammalian cells, VP16-driven luciferase reporter luminescence; at 3.6 µM; active compounds read high. (In general: Counterscreens check selectivity or assay interference.)

In experiment [3] the test system is transactivating tegument protein VP16 (Human herpesvirus 1). The experiment is described as follows: VP16 transactivation reporter inhibitors, counter-screen for SRC2 inhibitor project, cell-based, luminescence, single concentration (AID 652007; in the data active = inhibition above about 36%). The settings on record: cell-based VP16 transactivation luciferase reporter, at 8.9 µM, active compounds read high.
Experiment [4] concerns the target Nuclear receptor coactivator 2 (Homo sapiens) (UniProt Q15596). The experiment is described as follows: SRC2 coactivator transcriptional activity inhibitors, confirmation, cell-based, luminescence, HEK293, triplicate (AID 652008;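 active = mean inhibition above 46.5%, the solvent-only control mean plus 3 SD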;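 also: 0% = DMSO-treated cells and 100% = Gossypol at 36 µM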). The settings on record: HEK293 GAL4-SRC2 luciferase reporter, at 8.9 µM, active compounds read high. For orientation: A reporter such as luciferase makes a cellular process visible.

Experiment [5] deals with Nuclear receptor coactivator 1 (Homo sapiens) (UniProt Q15788). Description: SRC1 coactivator transcriptional activity inhibitors, confirmation, cell-based, luminescence, quadruplicate (AID 588820;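 active = mean inhibition above 46.68%, the untreated control wells mean plus 3 SD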;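 also: 0% = DMSO wells and 100% = gossypol 36 µM treated wells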). The following applies: HEK293 GAL4-SRC1 luciferase reporter, at 3.6 µM, active compounds read high.
Sequence of Nuclear receptor coactivator 1 (Homo sapiens) (Q15788 whole entry, looked up, the tested form may be a part): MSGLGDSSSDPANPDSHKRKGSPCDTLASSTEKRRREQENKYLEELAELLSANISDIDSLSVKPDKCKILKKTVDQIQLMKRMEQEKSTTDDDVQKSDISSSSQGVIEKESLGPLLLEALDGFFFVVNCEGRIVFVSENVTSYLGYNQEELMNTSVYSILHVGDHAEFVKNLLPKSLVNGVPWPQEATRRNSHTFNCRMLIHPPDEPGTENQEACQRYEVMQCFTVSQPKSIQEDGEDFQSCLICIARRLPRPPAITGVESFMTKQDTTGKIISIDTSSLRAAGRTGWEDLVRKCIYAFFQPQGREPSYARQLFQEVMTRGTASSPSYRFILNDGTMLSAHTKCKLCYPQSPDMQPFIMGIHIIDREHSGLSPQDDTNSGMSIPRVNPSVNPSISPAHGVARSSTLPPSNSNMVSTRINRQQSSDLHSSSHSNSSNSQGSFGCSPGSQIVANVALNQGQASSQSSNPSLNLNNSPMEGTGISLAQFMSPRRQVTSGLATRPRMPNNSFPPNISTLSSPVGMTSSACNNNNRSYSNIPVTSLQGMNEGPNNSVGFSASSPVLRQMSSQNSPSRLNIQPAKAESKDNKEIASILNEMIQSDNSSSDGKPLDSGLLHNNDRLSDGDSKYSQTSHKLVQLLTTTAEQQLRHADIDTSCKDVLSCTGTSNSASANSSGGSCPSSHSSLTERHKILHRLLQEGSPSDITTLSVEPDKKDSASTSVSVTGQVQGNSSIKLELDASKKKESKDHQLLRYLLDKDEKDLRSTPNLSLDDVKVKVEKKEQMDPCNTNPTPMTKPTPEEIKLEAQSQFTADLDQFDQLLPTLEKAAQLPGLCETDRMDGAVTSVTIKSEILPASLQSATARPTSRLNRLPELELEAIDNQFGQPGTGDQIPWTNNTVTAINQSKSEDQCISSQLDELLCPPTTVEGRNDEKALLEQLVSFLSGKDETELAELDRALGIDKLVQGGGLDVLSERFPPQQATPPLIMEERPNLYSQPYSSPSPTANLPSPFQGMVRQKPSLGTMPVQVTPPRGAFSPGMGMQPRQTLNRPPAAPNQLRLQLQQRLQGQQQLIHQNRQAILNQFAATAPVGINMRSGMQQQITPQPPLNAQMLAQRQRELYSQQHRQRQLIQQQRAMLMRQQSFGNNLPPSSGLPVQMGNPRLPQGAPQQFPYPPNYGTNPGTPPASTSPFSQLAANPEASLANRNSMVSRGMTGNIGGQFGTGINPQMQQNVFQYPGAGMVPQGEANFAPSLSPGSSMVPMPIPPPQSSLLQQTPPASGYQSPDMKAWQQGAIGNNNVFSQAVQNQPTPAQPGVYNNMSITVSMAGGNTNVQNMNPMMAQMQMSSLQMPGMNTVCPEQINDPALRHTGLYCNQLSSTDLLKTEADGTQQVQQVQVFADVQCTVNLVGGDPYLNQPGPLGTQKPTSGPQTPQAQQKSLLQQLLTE
Experiment [6] is described as follows: VP16 transactivation inhibitors, counter-screen for SRC1 inhibitor project, cell-based, luminescence, high throughput (AID 588824; in the data active = inhibition above about 25%). The settings on record: cell-based VP16 transactivation luciferase luminescence; at 3.6 µM; active compounds read high.

Sequence of Nuclear receptor coactivator 2 (Homo sapiens) (Q15596 whole entry, looked up, the tested form may be a part): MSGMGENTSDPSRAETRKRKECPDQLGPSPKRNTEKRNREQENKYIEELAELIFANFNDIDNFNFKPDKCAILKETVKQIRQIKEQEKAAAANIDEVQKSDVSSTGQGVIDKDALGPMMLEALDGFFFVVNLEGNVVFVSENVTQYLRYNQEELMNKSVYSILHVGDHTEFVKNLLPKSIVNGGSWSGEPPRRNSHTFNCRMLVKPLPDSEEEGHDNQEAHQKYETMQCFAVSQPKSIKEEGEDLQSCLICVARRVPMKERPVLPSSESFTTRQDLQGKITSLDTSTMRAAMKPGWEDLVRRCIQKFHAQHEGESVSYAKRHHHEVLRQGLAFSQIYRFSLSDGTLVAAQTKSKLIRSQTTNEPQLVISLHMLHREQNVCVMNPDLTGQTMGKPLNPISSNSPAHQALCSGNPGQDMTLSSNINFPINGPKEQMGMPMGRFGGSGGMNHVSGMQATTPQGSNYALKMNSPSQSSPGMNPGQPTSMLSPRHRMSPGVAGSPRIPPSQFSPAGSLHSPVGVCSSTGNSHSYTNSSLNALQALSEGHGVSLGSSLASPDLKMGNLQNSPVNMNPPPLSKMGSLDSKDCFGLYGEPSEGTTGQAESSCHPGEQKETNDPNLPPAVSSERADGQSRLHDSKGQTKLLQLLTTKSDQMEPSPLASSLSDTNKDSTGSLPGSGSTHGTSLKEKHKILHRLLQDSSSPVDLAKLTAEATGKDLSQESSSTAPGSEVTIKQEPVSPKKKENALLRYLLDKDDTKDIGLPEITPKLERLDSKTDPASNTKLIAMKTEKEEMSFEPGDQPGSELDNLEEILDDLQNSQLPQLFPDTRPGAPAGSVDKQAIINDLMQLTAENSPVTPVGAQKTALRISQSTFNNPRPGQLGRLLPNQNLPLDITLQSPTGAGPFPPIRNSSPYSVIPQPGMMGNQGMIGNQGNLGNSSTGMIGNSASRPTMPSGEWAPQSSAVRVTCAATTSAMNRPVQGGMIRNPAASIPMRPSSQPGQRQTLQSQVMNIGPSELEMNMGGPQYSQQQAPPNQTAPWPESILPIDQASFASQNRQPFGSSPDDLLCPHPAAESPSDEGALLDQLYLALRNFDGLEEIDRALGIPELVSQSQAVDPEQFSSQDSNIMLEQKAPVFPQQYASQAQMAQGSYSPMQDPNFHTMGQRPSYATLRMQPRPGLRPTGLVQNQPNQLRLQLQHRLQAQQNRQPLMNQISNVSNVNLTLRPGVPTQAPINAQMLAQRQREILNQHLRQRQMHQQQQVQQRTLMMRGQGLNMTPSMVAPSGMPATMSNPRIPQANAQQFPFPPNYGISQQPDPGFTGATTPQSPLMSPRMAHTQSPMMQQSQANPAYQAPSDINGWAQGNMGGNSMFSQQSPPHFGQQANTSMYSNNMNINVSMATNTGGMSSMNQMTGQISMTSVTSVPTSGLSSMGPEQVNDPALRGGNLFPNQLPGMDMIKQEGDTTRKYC

One may read the inhibition as the change of the read-out against control, counted positive when it falls. `Cc1ccc(-n2nnnc2Sc2ccc(S(=O)(=O)NCCN(C)C)cc2[N+](=O)[O-])cc1`: the inhibition in experiment [1] is 33.8%; in experiment [2], 35.9% (active); in experiment [3] it was 18.6%; in experiment [4] it was 31.4%.
For `Cc1cccc(CN2CCN(C(=O)CCl)CC2)c1` the same measures were 31.7%, 18.2%, 38% (active) and 33.5%.
For `COCCN(C(=O)CCl)C(C(=O)NC1CCCCC1)c1ccccc1C` (stereo unspecified) the same measures were 52.3% (active), 38.7% (active), 45.5% (active) and 58.5% (active).
For `Cc1noc(C)c1COC(=O)c1cccc(S(=O)(=O)N2CCCCCC2)c1` the same measures were 8.78%, 20.2%, 9.01% and 13%.
`CCCCN(CC)Cc1ccc(CNC(=S)Nc2ccc(C)cc2Cl)o1`: the inhibition in experiment [1] is 14.2%; in experiment [2], -5.53%; in experiment [3], 12.7%; in experiment [4], 30.4%.
For `COC(=O)c1c(C)n(-c2ccc(OC)cc2)c2ccc(O)cc12` the same measures were 41.4%, 24.1%, -4.83% and 28.1%.
For `Cc1ccc(C2=NN(C(=O)CCl)C(c3ccco3)C2)o1` (stereo unspecified) the same measures were 38.2%, 7.74%, 15.3% and 51.2% (active).
For `O=C(O)c1ccc(N/N=C/c2ccc3c(c2)OCO3)cc1` the same measures were -1.59%, -12.1%, -0.58% and 51.3% (active).
`CC1CCN(c2ccc(-c3cccs3)nn2)CC1`: the inhibition in experiment [1] was 22.9%; in experiment [2], 9.04%; in experiment [3], 34.7%; in experiment [4] it was 47.3% (active).
For `COc1ccc(N(C(=O)CCl)C(C(=O)NCCc2ccccc2)c2cccs2)cc1Cl` (stereo unspecified) the same measures were 46.4% (active), 41.7% (active), 29.9% and 64.9% (active).
For the compound `CC(=O)CSc1ccc(-c2nc3cc(C)c(C)cc3[nH]2)cn1`, the inhibition in experiment [1] is 22.4%; in experiment [2], 3.79%; in experiment [3] it was 10.4%; in experiment [4], 78.8% (active).
For `O=C(Nc1ccccc1)NN(C(=O)CCl)c1ccccc1` the same measures were -0.31%, 13.4%, 32.9% and 56.9% (active).
For `COc1cccc(F)c1C(C[N+](=O)[O-])c1c(N)n(C)c(=O)n(C)c1=O` (stereo unspecified), the inhibition was 42.5% in experiment [1], 24.4% in experiment [2], 14.7% in experiment [3] and 28.2% in experiment [4].
For the compound `COc1ccc(C(=O)Nc2ccc(C)cn2)c(OC)c1`, the inhibition was -0.48% in experiment [1], -4.91% in experiment [2], 23.7% in experiment [3] and 49.8% (active) in experiment [4].
For the compound `CCC(=O)c1ccc(O)c(CC=C(C)C)c1`, the inhibition in experiment [1] is 35.8%; in experiment [2], 23.9%; in experiment [3], -16.9%; in experiment [4], 14.5%.
For `CCc1ccc(-c2nc(CS(=O)CC(=O)NCc3ccco3)c(C)o2)cc1` (stereo unspecified) the same measures were 10.8%, -12.6%, 3.28% and 56.7% (active).
For `CCOc1ccc(C(=O)O/N=C(\N)c2ccccn2)cc1` the same measures were -0.86%, -11.6%, 15.8% and 21.9%.
For `CCCCn1c(CCl)nc2cc(S(=O)(=O)N3CCOCC3)ccc21` the same measures were 71.6% (active), 34.6% (active), 22% and 64.1% (active).
On to `CC(=O)OCCN1c2ccccc2Sc2cnccc21`, for which the inhibition in experiment [1] was 43.4% (active); in experiment [2], 26.4%; in experiment [3], -4.99%; in experiment [4] it was 23.7%.
As to `COc1ccc(COC(=O)C2=C(C)NC(=O)NC2c2ccc(OC)cc2)cc1` (stereo unspecified), the inhibition is 11.2% in experiment [1], 20.8% in experiment [2], 12% in experiment [3] and 33% in experiment [4].
For `Cc1ccc(C2=NN(C(=O)CCl)C(c3cccs3)C2)o1` (stereo unspecified) the same measures were 36.8%, 13.5%, 17.2% and 56.9% (active).
For `O=C(Nc1ccc(OCC(=O)N2CCOCC2)cc1)c1cncc(Br)c1` the same measures were 29.6%, 23%, 3.8% and 26.1%.
For `O=C(OCc1ccccc1)c1ccc(NCc2cc(O)ccc2O)cc1` the same measures were 70.6% (active), 25.9%, 94.5% (active) and 90% (active).
Turning to `CCCCN(C(=O)/C=C/c1ccccc1)C1CCS(=O)(=O)C1` (stereo unspecified), the inhibition was -6.12% in experiment [5] and -4.11% in experiment [6].
For `COCCn1c(C)cc(/C=C2/NC(=O)N(c3cccc(Cl)c3)C2=O)c1C` the same measures were -34.5% and -40.5%.
